In all, about 69,000 compounds went through this assay and about 8,600 (12%) showed an effect of 50% or more. This excerpt belongs to a sample that is enriched for strong results.

Here are results for 30 compounds from ChEMBL document CHEMBL4513216, “Probing the Open Global Health Chemical Diversity Library for Multistage-Active Starting Points for Next-Generation Antimalarials” (ACS Infect Dis, 2020).

This assay relates to Plasmodium berghei. Put plainly: Screen against P. berghei liver stage (PbLuc), transformed with Luciferase, at 10uM. Particulars: tested at 10 uM. In kind it is functional, HepG2.
Take `COc1ccc(CNC(=O)N2CCOCC2C2CC2)c(C)c1` (stereo not given): the INHIBITION is reported as 17.4%. In the case of `Cc1cnc(N2CCN3C[C@H](OCc4ccccn4)C[C@H]3C2)nc1`, the INHIBITION is reported as 42.3%.

In the case of `COCCN1CCN(C(=O)NC2CC2)Cc2ccc(C)nc21`, the INHIBITION came out at 60.1%. Regarding `Cc1ncccc1Oc1nccnc1C1CCN(C(C)C)CC1`, the INHIBITION turned out to be 40.9%. In the case of `N[C@H]1CN(C(=O)c2ccccc2Oc2ccccc2)C[C@@H]1C1CC1`, the INHIBITION is given as 31.2%.

For `CN(C)Cc1nc(C2(NC(=O)Nc3ccccc3)CCCC2)no1`, the INHIBITION was determined as -20.1%.

For the compound `Cn1cccc1C(=O)NC1CCN(c2ccc(OC(F)(F)F)cc2)CC1`, the INHIBITION worked out at 64.9%. For `CCOCC1CN(C(=O)c2cscn2)Cc2nnn(CC3CC3)c21` (stereo not given), the INHIBITION is listed as 13.6%.

In the case of `CCCS(=O)(=O)N1CCC(Oc2ccc(C#N)cc2)CC1`, the INHIBITION is listed as 25.8%. To `COc1ccc(CN2CC[C@H]3[C@H](CO[C@H]3CNC(=O)N(C)C)C2)cc1` belongs 4.61%. To `CNC(=O)N1CC[C@H]2N(C)CC[C@@]2(C(=O)N2CCOCC2)CC1` belongs -18.4%.

For `c1cc(-c2cnccn2)cc(-c2ccn(CCCN3CCCCC3)n2)c1`, the INHIBITION was 26.9%. With `Cc1cc(NCCc2c(C)n[nH]c2C)nc(-c2cccnc2)n1` the figure was 16.69%; with `COCCN1CCC(CN(CC2CCCO2)C(=O)CCC(F)(F)F)CC1` (stereo not given), 6.67%; with `COCCNC(=O)C[C@@H]1COC[C@H]2CN(C(=O)C3CCOCC3)C[C@@H]12`, 69.3%. With `CCS(=O)(=O)N1C[C@@H]2C[C@H](C(=O)N(C)C)[C@H](C1)O2` the figure was 22.2%. With `COCC(C)N(Cc1ccccc1OC)C(=O)c1cc(C)[nH]c(=O)c1` (stereo not given) the figure was 29.4%; with `O=C(Cn1nnn(-c2cccs2)c1=O)NCC1CCOC1` (stereo not given), 13.7%; with `NC(=O)c1nc(-c2ccc(Cl)cc2Cl)oc1N`, -63.4%.

Turning to `Cc1ccc(NC2CCN(C(=O)c3nccc4ccccc34)CC2)nn1`, the INHIBITION is recorded as -45.9%. In the case of `COc1ccc(CN2CCN(Cc3nccn3C)C(C)C2)cc1F` (stereo not given), the INHIBITION is reported as -85.6%. On to `CN1CCN(c2nccc(-c3cncnc3C3CCCCC3)n2)CC1`, for which the INHIBITION was determined as 23.4%. With `COc1ccc(-c2nc(CN3CCc4cncnc4C3)no2)cc1`, the INHIBITION is 5.72%. To `NC(=O)C1(CCCc2ccccn2)CCCN(Cc2ccncc2)C1` (stereo not given) belongs 54.5%; to `CN(C)C(=O)N1Cc2nnn(C)c2C(COCc2cccnc2)C1` (stereo not given), 27.6%; to `Cc1cc(CN2C[C@@H]3CN(C(=O)c4cccn4C)CCO[C@@H]3C2)no1`, 89.3%. To `O=C(C1CC1)N1CCC(C(=O)N2CCC(c3ccc(F)cc3)C2)CC1` (stereo not given) belongs 61.9%. With `c1ccc(COc2cccc(CNC3CCc4ncnn4C3)c2)cc1` (stereo not given) the figure was 33.6%.

Regarding `CN(C)Cc1cccc(C(=O)N2CCCC(n3cncn3)C2)c1` (stereo not given), the INHIBITION stood at 29.2%.

For `COCCN1C(=O)[C@@H]2CC[C@H]1CN(C(=O)Cc1c(F)cccc1Cl)C2`, the INHIBITION came out at -107%.
